# According to PubChem BioAssay (NCI):
# This is part of a sample that, as a whole, favours compounds with a hit. Of some 83,000 tested, about 20% had one in any assay.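 Compound tested at a single concentration for 48 hours in 96-well plates; a percent growth value below 10 was scored as active.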 The source made the active and inactive calls.
# Tested on: A498 renal
# Assay: NCI-60 one-dose screen, 48 h (100 = growth as untreated, 0 = no growth, -100 = all killed)
# Settings: 10 µM unless noted
# Protocol: Growth inhibition of the A498 human tumor cell line is measured as a screen for anti-cancer activity. Cells are grown in 96 well plates and exposed to the test compound for 48 hours. Compounds are tested at a single concentration, which is 10^-5 M for most compounds. The reported endpoint is percent growth (GI% or GIPRCNT), where numbers from 0 - 100% represent growth inhibition, and numbers from -100% - 0 represent cell death. For example, a value of 40 represents 60% growth inhibition. A value of 0 means no net growth occurred over the course of the experiment. A value of -40 indicates 40% of cells at the beginning of the experiment died by the end of the experiment. A value of -100 means all cells are dead at the end of the experiment.
# NCI-60 Human Tumor Cell Lines Screen was performed using the standard one-dose NCI protocol, which is described in more detail at https://dtp.cancer.gov/discovery_development/nci-60/default.htm.
# Compounds with GIPRCNT values below 10 were considered active. Activity score was based on GIPRCNT using the following formula: […]
# Score is 0 for GIPRCNT values of 100 or above, 50 for GIPRCNT values of 0, and 100 for GIPRCNT values of -100.
row,SMILES,growth
1,O=C1CC(c2ccc(I)cc2)OC2C=Cc3ccccc3C12 (stereo not given),119% (inactive)
2,O=C(CSc1nnc(-c2ccc(-c3nc4ccc(Cl)cc4[nH]3)cc2)o1)Nc1ccccc1,130% (inactive)
3,N#C/C(=C/c1ccc([N+](=O)[O-])cc1)c1nnc(NC(=O)c2ccc(-n3c(=O)[nH]c4ccccc4c3=O)cc2)s1,132% (inactive)
4,COC(=O)c1cc(C(=O)C(C)(C)C)n2c3ccccc3c3ccccc3c12,156% (inactive)
5,O=C(OCCOCCO)N(c1cccc(Br)c1)c1nc(SCCN2CCOCC2)nc2c1cnn2CC(Cl)c1ccc(Br)cc1 (stereo not given),45.5% (inactive)
6,CN1CCN(c2ccc3c4c(cccc24)C(=O)N(c2cccc(-c4nn(-c5ccccc5)cc4-c4nc5ccccc5s4)c2)C3=O)CC1,128% (inactive)
7,Cc1oc(-c2ccccc2)nc1CN[C@@H]1C[C@@H]2C[C@H]([C@H]1C)C2(C)C,31.6% (inactive)
8,CC(C)(C)OC(=O)N1CCC2(CC1)Oc1ccccc1[C@H]1CC(c3ccc(Br)cc3)=NN12,98.7% (inactive)
9,Cn1ncc2c(N)nc(Oc3ccccc3-c3ccccc3)nc21,105% (inactive)
10,O=C(Nc1nc2ccc([N+](=O)[O-])cc2s1)Nc1ccc(Cl)cc1Cl,-0.785% (active)
11,COc1cc(/C=C/C(=O)c2ccc(S(=O)(=O)NCCNc3nc(N(C)C)nc(N4CCOCC4)n3)cc2)cc(OC)c1OC,51.9% (inactive)
12,C#CCN(C)CCCOc1ccc(N(CC)C(=O)c2cc(C(C)C)c(O)cc2O)cc1Cl,21.6% (inactive)
13,COc1ccc2[nH]c(=O)c(CSc3ccccc3Nc3nccc(-c4ccc(Cl)cc4)n3)cc2c1,85.8% (inactive)
14,O=C(NN1C(=O)/C(=C/C=C/c2ccc([N+](=O)[O-])o2)SC1=S)c1ccc(O)cc1,14.6% (inactive)
15,Nc1nn2c(-c3cc4cc(Br)ccc4oc3=O)ccnc2c1N=Nc1ccccc1,-17% (active)
16,Clc1ccccc1Nc1nnc(-c2c[nH]c3ccccc23)o1,113% (inactive)
17,CC1=C(C)C(=O)C(N2CCSCC2)=CC1=O,98.2% (inactive)
18,COc1cccc2nc(Nc3cccc(NC(=O)c4ccc(CN5CCN(C)CC5)c(C(F)(F)F)c4)c3)ccc12,-94.9% (active)
19,CN(C)c1nc(NCCNS(=O)(=O)c2ccc(C(=O)/C=C/c3ccc(C(F)(F)F)cc3)cc2)nc(N2CCOCC2)n1,72.5% (inactive)
20,O=C(Nc1ccc(-c2ccc3c(c2)NC(=O)/C3=C\c2ccc[nH]2)cc1)Nc1ccc(Cl)c(Cl)c1,101% (inactive)

row,SMILES,growth
1,Cc1nc(Nc2ccccn2)sc1C1=NNC(c2ccccc2F)C1 (stereo not given),101% (inactive)
2,O=C(CSc1nnc(-c2ccc(-c3nc4ccccc4[nH]3)cc2)o1)Nc1ccc(Br)cc1,109% (inactive)
3,CC[C@]12C=CCN3CC[C@@]4(c5ccc(OC)cc5N(C)[C@H]4[C@@](O)(C(=O)OC)[C@@H]1OC(=O)CCC[P+](c1ccc(OC)cc1)(c1ccc(OC)cc1)c1ccc(OC)cc1)[C@@H]32,-83.2% (active)
4,CCCCCCCCc1cccc(CC(=O)Nc2ccc(C)cc2C(=O)O)c1,123% [25 µM] (inactive)
5,COC(=O)c1c(C(=O)OC)c2c3ccccc3c3ccccc3n2c1C(=O)C(C)(C)C,132% (inactive)
6,COc1ccc2oc(=O)c(-c3csc(N/N=C(\C)c4cc(OC)c(OC)c(OC)c4)n3)cc2c1,145% (inactive)
7,COc1ccc(NC(=O)Cn2c(/C=C/c3cccc(Br)c3)nc3ccccc3c2=O)cc1,-51.1% (active)
8,COc1ccc(/C=C/C(=O)c2ccc(OC)c(S(N)(=O)=O)c2)c(C(F)(F)F)c1,195% (inactive)
9,COc1ccc2c(c1)C(Sc1ccc(F)cc1)c1c(nc(N)c(C#N)c1N)O2 (stereo not given),101% (inactive)
10,Cn1cc(-c2cc3nc(-c4c[nH]c5ccccc45)cc(N)n3n2)c2ccccc21,130% (inactive)
11,COc1ccc(/C=C/c2nc3ccccc3c(=O)n2CC(=O)Nc2ccccc2)cc1,-43% (active)
12,N#Cc1cc(-c2ccc3ncnc(N4CCc5cc(F)c(Cl)cc54)c3c2)cnc1N,-0.0443% (active)
13,Cn1cc(-c2cc(N)n3nc(-c4c[nH]c5ccc(F)cc45)cc3n2)c2cccnc21,-74.8% (active)
14,O=C(N/N=C/c1ccc(Br)o1)c1[nH]c2ccc(Br)cc2c1-c1ccccc1,-7.37% (active)
15,CCc1ccccc1NC(=O)N/C(N)=N/c1nc2ccccc2s1,60.3% (inactive)
16,COc1ccc2[nH]cc(-c3cc4nc(-c5cn(C)c6ncccc56)cc(N)n4n3)c2c1,116% (inactive)
17,CCOc1ccc(-c2cc(-c3cc(C(C)C)c(O)cc3C)nn2-c2ccc(S(N)(=O)=O)cc2)cc1,98.3% (inactive)
18,NS(=O)(=O)c1ccc(Nc2nc(SCC(=O)c3ccc(F)cc3)nc3ccccc23)cc1,94.6% (inactive)
19,CN(C)CCOc1ccc(C(=O)C2[C@H](c3ccc(Cl)cc3)[C@@H](c3ccccc3)NC23C(=O)Nc2ccc(Cl)cc23)cc1 (stereo not given in full),-95.9% (active)
20,O=C1Nc2ccc(F)cc2/C1=C/C(=O)c1cc2ccccc2oc1=O,128% (inactive)
